TR SRC2 fluor cs – Texas Red fluorescence interference in TRb-SRC2 counter-screen. Potency, µM (series often up to 106 µM), for inactives: top-dose fluorescence change, negative = quenching. TRb/SRC2 Texas Red total fluorescence interference. AID 1479. 0.29% of 280,000 active; active = well fitted curve in either direction with a large enough effect; inconclusive = small, poorly fitted or top-dose-only effect
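Human TRb ligand-binding domain at 0.6 uM with 20 nM Texas Red SRC2 peptide in Tris buffer containing 1 uM T3 and 5% DMSO, incubated with compound 5 h at ambient temperature. Total fluorescence (555/632 nm) calculated as parallel + 2 × perpendicular.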
Tau fibril FP – blocks human tau fibril formation measured by polarization; AID 1468; K18 P301L tau heparin fibrillization, Alexa594 FP, 6 h; 0.39% of 280,000 active; Potency, µM (series often up to 57.7 µM), for the others: at the highest dose activity, negative = inhibition, actives largely listed as inhibitors; P10636; note: nearly all actives have a fitted effect of over 55% in size
Target sequence (P10636 561-689 P618L limits assumed): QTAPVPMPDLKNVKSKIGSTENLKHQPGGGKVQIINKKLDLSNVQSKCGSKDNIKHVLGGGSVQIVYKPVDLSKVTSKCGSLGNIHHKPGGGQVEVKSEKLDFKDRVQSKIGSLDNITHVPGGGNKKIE
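Recombinant K18 P301L […], labeled with Alexa 594 at 0.24 uM over 15 uM unlabeled; heparin inducer 20 uM final; 37 C, 6 hr; FP endpoint.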
TRb-SRC2 inh – inhibitors of human thyroid hormone receptor beta-SRC2 interaction; TRbeta-SRC2 peptide binding, fluorescence polarization; receptor liganded with 1 µM T3; 0.065% of 280,000 active; AID 1469; Potency, µM (titrated, usually from 106 µM), for inactives: at the highest dose activity change, negative = inhibition, actives largely listed as inhibitors; P10828;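 note: plate controls were bound peptide for no effect and peptide without receptor for full effect; nearly all actives have a fitted effect of over 50% in size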
Target sequence (P10828 whole entry, looked up): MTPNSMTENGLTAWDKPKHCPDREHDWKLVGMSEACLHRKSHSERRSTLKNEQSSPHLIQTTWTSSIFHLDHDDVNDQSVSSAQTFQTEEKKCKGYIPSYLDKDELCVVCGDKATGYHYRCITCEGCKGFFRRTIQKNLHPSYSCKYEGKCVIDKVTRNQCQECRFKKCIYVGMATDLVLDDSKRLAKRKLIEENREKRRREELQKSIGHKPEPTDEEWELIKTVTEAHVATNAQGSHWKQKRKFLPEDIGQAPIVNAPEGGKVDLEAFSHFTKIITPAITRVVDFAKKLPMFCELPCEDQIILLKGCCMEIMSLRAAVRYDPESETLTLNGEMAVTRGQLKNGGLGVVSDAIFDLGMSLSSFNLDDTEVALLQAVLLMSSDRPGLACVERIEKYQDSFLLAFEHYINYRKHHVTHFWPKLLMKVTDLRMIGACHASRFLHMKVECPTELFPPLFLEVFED
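Fluorescence polarization of 20 nM Texas Red SRC2 peptide (20-aa NR interaction domain) bound to 0.6 uM human TRb ligand-binding domain, with 1 uM T3, after 5 hr at ambient temperature; inhibition seen as decreased polarization.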
Tau ThT inhib – inhibitors of human tau fibril formation, thioflavin T binding; P10636; recombinant tau K18 P301L, heparin-induced fibrillization, ThT fluorescence; Potency, µM (doses to about 57.4 µM), without a hit: at the top dose activity, negative = inhibition, usual class: inhibitors; 2.1% of 270,000 active; note: nearly all actives have a fitted effect of over 55% in size
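In this qHTS, human K18 P301L tau is incubated with compound and heparin for 6 hr at 37 C, and Thioflavin T fluorescence then reports fibril load.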
Tau fluor cs – counter-screen for tau fibril formation inhibitors; Potency, µM (doses to about 57.7 µM), for inactives: at the top dose activity change, negative = decrease; tau K18 P301L Alexa594 fluorescence, heparin fibrillization; 0.93% of 280,000 active; AID 1463; note: nearly all actives have a fitted effect of over 55% in size
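Human tau K18 P301L (15 uM unlabeled, 0.24 uM Alexa 594-labeled) in 100 mM sodium acetate pH 7 with 20 uM heparin, 6 hr at 37 C. ThT 30 uM added, 1 hr ambient; Alexa 594 FP and total fluorescence read at 555/632 nm.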
* marks the source's active call; other numbers are inactive results; [ ] = dose if it differs, or a comment. A selection: hits, their analogues and other compounds. The true share with any hit is near 3%. Unless noted, calls come from the whole dose curve; as a rule, active = well fitted curve in the direction sought with a large enough effect; inconclusive = small, poorly fitted or top-dose-only effect, or another doubt; inactive = no such curve, though single readings can be large; an effect the other way counts as inactive or inconclusive. Unless noted, % is set by controls: 0 for no effect and ±100 for the full control effect; potency is the fitted concentration of half-maximal effect.

How did COc1ccc(-c2[nH]c(-c3ccc(SC)cc3)nc2SCC(=O)Nc2nccs2)cc1 do in these assays?
TR SRC2 fluor cs: -6%; Tau fibril FP: 8%; TRb-SRC2 inh: 4%; Tau ThT inhib: inconclusive; Tau fluor cs: 7.1µM*[quencher]

Results for COc1ccc(C2=C(Nc3ccccc3)c3ccccc3C2=O)cc1 ?
TR SRC2 fluor cs: 3%; Tau fibril FP: 9%; TRb-SRC2 inh: -15%; Tau ThT inhib: inconclusive; Tau fluor cs: inconclusive

How did OCCN1CCN(C(=S)c2ccc(Cl)c(Cl)c2)CC1 do in these assays?
TR SRC2 fluor cs: -2%; Tau fibril FP: inconclusive; TRb-SRC2 inh: -7%; Tau ThT inhib: 7.9µM*; Tau fluor cs: -22%

How did CCS(=O)(=O)N1CCC(C(=O)N2CCc3ccccc3C2)CC1 do in these assays?
TR SRC2 fluor cs: -5%; Tau fibril FP: inconclusive; TRb-SRC2 inh: 5%; Tau ThT inhib: inconclusive; Tau fluor cs: 16µM*[quencher]

What do the screens show for `COc1ccc(C)cc1NC(=O)c1cc(S(=O)(=O)NC2CCCCCC2)ccc1F`?
TR SRC2 fluor cs: -1%; Tau fibril FP: -14%; TRb-SRC2 inh: -2%; Tau ThT inhib: -11%; Tau fluor cs: inconclusive

Results for COC(=O)C[C@H]1c2ccccc2C2=C(C[C@@H](C)[C@H]3C(=O)NC(=O)[C@@H]23)N1C(=O)OC ?
TR SRC2 fluor cs: 1%[11.2 µM]; Tau fibril FP: 4%[11.6 µM]; TRb-SRC2 inh: -8%[11.2 µM]; Tau ThT inhib: -2%[11.5 µM]; Tau fluor cs: -4%[11.6 µM]

What do the screens show for `CCC(C)NC(=O)Cn1c(=O)n(Cc2ccc(C(=O)NCc3ccc(C)cc3)cc2)c(=O)c2ccccc21` (stereo unspecified)?
TR SRC2 fluor cs: 0%; Tau fibril FP: -12%; TRb-SRC2 inh: -3%; Tau ThT inhib: 0%; Tau fluor cs: -24%

How did COc1ccc(OC)c(C2CC(=O)N3CN(c4cccc(Cl)c4C)CSC3=C2C#N)c1 (stereo unspecified) do in these assays?
TR SRC2 fluor cs: -1%; Tau fibril FP: 32µM*; TRb-SRC2 inh: 4%; Tau ThT inhib: 28µM*; Tau fluor cs: inconclusive

How did CCOc1ccc(C(=O)Nc2c(C)nc(Nc3ccccc3)nc2Nc2ccccc2)cc1OCC do in these assays?
TR SRC2 fluor cs: 1%; Tau fibril FP: -9%; TRb-SRC2 inh: -8%; Tau ThT inhib: inconclusive; Tau fluor cs: inconclusive

How did C/C(N)=C(/C#N)C(=O)COC(=O)c1cccc2ccccc12 do in these assays?
TR SRC2 fluor cs: -2%; Tau fibril FP: -14%; TRb-SRC2 inh: -6%; Tau ThT inhib: -3%; Tau fluor cs: inconclusive

What do the screens show for `COC(=O)N1C2=C(c3ccccc3[C@@H]1CC(=O)Nc1ccc3ccc4cccc5ccc1c3c45)[C@@H]1C(=O)N(c3ccccc3)C(=O)[C@@H]1[C@H](C)C2`?
TR SRC2 fluor cs: -3%[11.2 µM]; Tau fibril FP: 9%[11.6 µM]; TRb-SRC2 inh: -3%[11.2 µM]; Tau ThT inhib: -1%[11.5 µM]; Tau fluor cs: -7%[11.6 µM]

Results for COc1cc(OC)c(NC(=S)Nc2cccc(C(C)=O)c2)cc1Cl ?
TR SRC2 fluor cs: 4%; Tau fibril FP: 0%; TRb-SRC2 inh: 1%; Tau ThT inhib: inconclusive; Tau fluor cs: inconclusive

Results for COC1=C(Nc2ccc(O)cc2)C(=O)c2ccccc2C1=O ?
TR SRC2 fluor cs: inconclusive; Tau fibril FP: inconclusive; TRb-SRC2 inh: 35µM*; Tau ThT inhib: 13µM*; Tau fluor cs: inconclusive

What do the screens show for `CCCc1ccc(OCC(=O)Nc2scc(-c3cccs3)c2C(=O)OC)cc1`?
TR SRC2 fluor cs: -27%; Tau fibril FP: inconclusive; TRb-SRC2 inh: -29%; Tau ThT inhib: 22µM*; Tau fluor cs: -23%

How did CCN(CC)c1ccc(NC2CC(=O)N(CCc3ccc(OC)cc3)C2=O)cc1 (stereo unspecified) do in these assays?
TR SRC2 fluor cs: 19%; Tau fibril FP: inconclusive; TRb-SRC2 inh: -13%; Tau ThT inhib: 11µM*; Tau fluor cs: inconclusive

How did CCn1c(=O)sc2cc(NC(=O)c3cccc(OC)c3)ccc21 do in these assays?
TR SRC2 fluor cs: -1%; Tau fibril FP: 6%; TRb-SRC2 inh: -5%; Tau ThT inhib: inconclusive; Tau fluor cs: -26%

Results for CSc1nsc(/C=C/Nc2ccc(Cl)cc2)c1C#N ?
TR SRC2 fluor cs: 1%; Tau fibril FP: -8%; TRb-SRC2 inh: -2%; Tau ThT inhib: 16µM*; Tau fluor cs: inconclusive

How did C#CCSc1nc2sc3c(c2c(=O)n1-c1cccc(OC)c1)CCN(C(C)=O)C3 do in these assays?
TR SRC2 fluor cs: -33%; Tau fibril FP: inconclusive; TRb-SRC2 inh: 5%; Tau ThT inhib: 25µM*; Tau fluor cs: -8%

How did O=C(O)c1cccc(CN2C(=O)S/C(=C/c3cccc([N+](=O)[O-])c3)C2=O)c1 do in these assays?
TR SRC2 fluor cs: -2%; Tau fibril FP: -6%[0.0958 µM]; TRb-SRC2 inh: -2%; Tau fluor cs: -1%[0.0958 µM]

How did Cc1ccccc1OCCSc1nc2ccc(NC(=O)c3cccc(F)c3)cc2s1 do in these assays?
TR SRC2 fluor cs: 11%; Tau fibril FP: 14µM*; TRb-SRC2 inh: 4%; Tau ThT inhib: inconclusive; Tau fluor cs: inconclusive

What do the screens show for `CN1C(=O)/C(=C2\SC(N3CCCCCC3)=NC2=O)c2ccccc21`?
TR SRC2 fluor cs: -4%; Tau fibril FP: 11%; TRb-SRC2 inh: -2%; Tau ThT inhib: 13µM*; Tau fluor cs: inconclusive

What do the screens show for `COc1ccccc1CC(=O)Nc1ccc2nc(Nc3cccc(C(F)(F)F)c3)cc(C)c2c1`?
TR SRC2 fluor cs: -1%; Tau fibril FP: -7%; TRb-SRC2 inh: 9%; Tau ThT inhib: -13%; Tau fluor cs: 6.3µM*[quencher]

What do the screens show for `COC(=O)C/C=C1\c2ccccc2C(OC)C1C` (stereo unspecified)?
TR SRC2 fluor cs: 0%[11.2 µM]; Tau fibril FP: -4%[11.6 µM]; TRb-SRC2 inh: 1%[11.2 µM]; Tau ThT inhib: -6%[11.5 µM]; Tau fluor cs: -11%[11.6 µM]

How did Cc1ccc(C)c(N2CCN(C(=O)CS(=O)(=O)c3cccc4nsnc34)CC2)c1 do in these assays?
TR SRC2 fluor cs: 0.035µM*[quencher]; Tau fibril FP: 8%; TRb-SRC2 inh: -29%; Tau ThT inhib: -15%; Tau fluor cs: -7%

What do the screens show for `Cc1ccc(N(CC(=O)NCCc2ccccc2C)S(=O)(=O)N(C)C)cc1`?
TR SRC2 fluor cs: -2%; Tau fibril FP: -4%; TRb-SRC2 inh: 0%; Tau ThT inhib: 0%; Tau fluor cs: -11%

What do the screens show for `CCOC(=O)CC(O)(CC(=O)OCC)C(=O)OCC`?
TR SRC2 fluor cs: 0%[201 µM]; TRb-SRC2 inh: -3%[201 µM]

Results for COc1ccc(C(=O)/C(C#N)=N/Nc2ccc([N+](=O)[O-])cc2)cc1 ?
TR SRC2 fluor cs: -3%; Tau fibril FP: 1%; TRb-SRC2 inh: 2%; Tau ThT inhib: 4µM*; Tau fluor cs: inconclusive

What do the screens show for `COc1ccc(NC(=O)CSc2nc(-c3ccccc3)[nH]c2-c2ccccc2)cc1OC`?
TR SRC2 fluor cs: -3%; Tau fibril FP: 2%; TRb-SRC2 inh: 3%; Tau ThT inhib: inconclusive; Tau fluor cs: 16µM*[quencher]
